# Measured values published in the supplement of paper PMC11732987, “Enantioselective OTUD7B fragment discovery through chemoproteomics screening and high-throughput optimisation” (Communications Chemistry, 2025).
# Values without a mark were called inactive.
# Key:
# Assay in all cases: log2 ratio of Biotin-Ahx-Ub-VS probe labelling (fragment/DMSO); higher = less target engagement (more negative = stronger competition), active = hit call of the paper (q ≤ 0.05, log2 ratio ≤ -1)
# Settings in all cases: compound concentration: 200 uM; treatment time: 3 h
# [1] = biological target: T1, ALG13 (UniProt Q9NP73)
# T1 sequence (whole entry): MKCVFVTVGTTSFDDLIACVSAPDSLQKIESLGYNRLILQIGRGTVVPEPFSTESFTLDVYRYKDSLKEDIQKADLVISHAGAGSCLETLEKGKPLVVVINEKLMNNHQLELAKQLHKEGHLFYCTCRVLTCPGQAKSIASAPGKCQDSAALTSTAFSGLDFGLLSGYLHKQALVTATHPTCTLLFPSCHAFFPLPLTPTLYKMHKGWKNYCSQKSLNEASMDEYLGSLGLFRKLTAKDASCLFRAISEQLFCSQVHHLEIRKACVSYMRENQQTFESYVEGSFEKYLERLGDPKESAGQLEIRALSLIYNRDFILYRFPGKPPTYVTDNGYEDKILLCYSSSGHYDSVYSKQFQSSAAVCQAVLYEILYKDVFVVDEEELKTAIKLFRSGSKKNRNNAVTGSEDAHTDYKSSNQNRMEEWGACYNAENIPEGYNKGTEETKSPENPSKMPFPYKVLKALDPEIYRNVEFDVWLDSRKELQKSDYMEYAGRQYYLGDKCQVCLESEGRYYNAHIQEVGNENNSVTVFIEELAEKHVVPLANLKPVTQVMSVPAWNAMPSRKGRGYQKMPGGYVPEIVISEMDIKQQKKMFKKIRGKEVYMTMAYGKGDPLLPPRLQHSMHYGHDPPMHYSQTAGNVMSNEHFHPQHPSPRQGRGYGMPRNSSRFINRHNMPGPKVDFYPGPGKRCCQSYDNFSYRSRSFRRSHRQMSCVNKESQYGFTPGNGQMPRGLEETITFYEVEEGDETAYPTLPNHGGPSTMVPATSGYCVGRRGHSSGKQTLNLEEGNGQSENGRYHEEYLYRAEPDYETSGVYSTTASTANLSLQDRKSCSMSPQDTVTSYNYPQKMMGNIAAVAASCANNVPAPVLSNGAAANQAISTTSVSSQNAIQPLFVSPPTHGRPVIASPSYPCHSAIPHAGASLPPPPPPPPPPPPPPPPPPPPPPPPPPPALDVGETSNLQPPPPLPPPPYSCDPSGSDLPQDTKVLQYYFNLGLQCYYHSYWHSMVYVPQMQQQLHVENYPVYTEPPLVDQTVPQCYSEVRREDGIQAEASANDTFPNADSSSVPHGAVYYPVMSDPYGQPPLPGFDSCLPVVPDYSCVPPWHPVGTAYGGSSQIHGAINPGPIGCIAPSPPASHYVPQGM
# Procedure, shortened: (§1)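 Lysate from HEK293T cells, 495 µg per sample in Tris/CHAPS/IGEPAL buffer with protease inhibitors, was treated for 3 h in triplicate with fragment at 200 µM or vehicle. Biotin-Ahx-Ub-VS was next added at 0.5 µM final for 1 h. The labelled DUBs were enriched with NeutrAvidin, digested with LysC and trypsin, and run by diaPASEF LC-MS/MS, with values given as average log2 fragment/vehicle ratios by unpaired t-test on global-median-normalised Spectronaut quantities of proteins with ≥2 unique peptides.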
# [2] = biological target: ATXN3 (UniProt P54252)
# Procedure, shortened: as §1
# [3] = biological target: T2, BAP1 (UniProt Q92560)
# T2 sequence (whole entry): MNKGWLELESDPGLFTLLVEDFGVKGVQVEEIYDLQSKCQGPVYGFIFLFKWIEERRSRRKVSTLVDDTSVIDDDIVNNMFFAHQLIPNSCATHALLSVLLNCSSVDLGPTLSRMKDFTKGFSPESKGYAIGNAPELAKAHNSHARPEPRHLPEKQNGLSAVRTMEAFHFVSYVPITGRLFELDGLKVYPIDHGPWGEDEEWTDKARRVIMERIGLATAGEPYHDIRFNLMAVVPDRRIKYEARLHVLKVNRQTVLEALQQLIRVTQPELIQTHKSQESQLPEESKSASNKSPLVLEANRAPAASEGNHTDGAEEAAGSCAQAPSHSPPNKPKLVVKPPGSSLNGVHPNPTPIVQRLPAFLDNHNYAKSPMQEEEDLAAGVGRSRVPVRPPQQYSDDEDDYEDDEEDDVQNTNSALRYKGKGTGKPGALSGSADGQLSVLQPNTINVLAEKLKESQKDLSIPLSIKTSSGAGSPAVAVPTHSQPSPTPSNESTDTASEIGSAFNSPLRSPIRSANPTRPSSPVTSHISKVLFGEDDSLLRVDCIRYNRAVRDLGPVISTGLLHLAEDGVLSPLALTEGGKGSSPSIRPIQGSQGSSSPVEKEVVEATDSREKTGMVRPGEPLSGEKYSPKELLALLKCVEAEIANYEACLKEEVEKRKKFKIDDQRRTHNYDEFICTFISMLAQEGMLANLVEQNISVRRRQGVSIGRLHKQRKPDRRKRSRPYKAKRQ
# Procedure, shortened: as §1
# [4] = biological target: EIF3F (UniProt O00303)
# Procedure, shortened: as §1
# [5] = biological target: EIF3H (UniProt O15372)
# Procedure, shortened: as §1
# [6] = biological target: T3, FAM105A (UniProt Q9NUU6)
# T3 sequence (whole entry): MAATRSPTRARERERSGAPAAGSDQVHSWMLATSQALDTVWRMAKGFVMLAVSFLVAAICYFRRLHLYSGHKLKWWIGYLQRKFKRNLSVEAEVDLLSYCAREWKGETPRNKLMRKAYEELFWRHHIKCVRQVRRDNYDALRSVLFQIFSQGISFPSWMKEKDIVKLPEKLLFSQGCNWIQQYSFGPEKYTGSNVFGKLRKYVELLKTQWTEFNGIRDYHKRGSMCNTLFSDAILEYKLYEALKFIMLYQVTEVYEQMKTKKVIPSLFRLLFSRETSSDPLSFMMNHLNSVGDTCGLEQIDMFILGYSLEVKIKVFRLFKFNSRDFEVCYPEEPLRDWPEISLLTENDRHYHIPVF
# Procedure, shortened: as §1
# [7] = biological target: OTUB1 (UniProt Q96FW1)
# Procedure, shortened: as §1
# [8] = biological target: T4, OTUD4 (UniProt Q01804)
# T4 sequence (whole entry): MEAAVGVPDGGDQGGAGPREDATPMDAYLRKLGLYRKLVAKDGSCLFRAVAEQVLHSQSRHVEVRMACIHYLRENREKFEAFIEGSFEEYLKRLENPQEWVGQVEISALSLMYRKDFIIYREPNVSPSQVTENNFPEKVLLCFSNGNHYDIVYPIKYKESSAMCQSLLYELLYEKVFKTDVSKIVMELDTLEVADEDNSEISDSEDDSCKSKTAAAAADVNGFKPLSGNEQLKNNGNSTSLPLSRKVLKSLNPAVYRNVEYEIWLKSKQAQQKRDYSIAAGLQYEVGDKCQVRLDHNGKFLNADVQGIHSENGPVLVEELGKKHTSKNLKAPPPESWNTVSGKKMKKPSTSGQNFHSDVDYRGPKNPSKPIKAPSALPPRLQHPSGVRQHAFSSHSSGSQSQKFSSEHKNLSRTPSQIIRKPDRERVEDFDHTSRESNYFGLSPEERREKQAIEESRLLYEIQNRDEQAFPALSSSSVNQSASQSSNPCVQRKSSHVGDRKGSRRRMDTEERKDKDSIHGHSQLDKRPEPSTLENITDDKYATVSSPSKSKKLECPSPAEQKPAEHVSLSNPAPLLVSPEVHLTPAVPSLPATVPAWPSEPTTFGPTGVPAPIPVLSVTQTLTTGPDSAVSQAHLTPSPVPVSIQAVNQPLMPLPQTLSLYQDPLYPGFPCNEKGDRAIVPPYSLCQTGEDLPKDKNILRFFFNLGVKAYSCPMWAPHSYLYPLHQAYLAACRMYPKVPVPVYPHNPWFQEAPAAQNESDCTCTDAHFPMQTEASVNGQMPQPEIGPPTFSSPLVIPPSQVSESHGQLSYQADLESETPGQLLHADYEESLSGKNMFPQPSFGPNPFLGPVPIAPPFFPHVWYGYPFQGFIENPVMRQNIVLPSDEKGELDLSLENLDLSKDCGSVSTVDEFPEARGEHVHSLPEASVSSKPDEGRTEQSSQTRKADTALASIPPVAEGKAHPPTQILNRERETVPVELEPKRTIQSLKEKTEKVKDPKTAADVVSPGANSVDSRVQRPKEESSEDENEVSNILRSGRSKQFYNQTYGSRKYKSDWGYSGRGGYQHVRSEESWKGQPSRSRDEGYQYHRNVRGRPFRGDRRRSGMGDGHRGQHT
# Procedure, shortened: as §1
# [9] = biological target: T5, OTUD5 (UniProt Q96G74)
# T5 sequence (whole entry): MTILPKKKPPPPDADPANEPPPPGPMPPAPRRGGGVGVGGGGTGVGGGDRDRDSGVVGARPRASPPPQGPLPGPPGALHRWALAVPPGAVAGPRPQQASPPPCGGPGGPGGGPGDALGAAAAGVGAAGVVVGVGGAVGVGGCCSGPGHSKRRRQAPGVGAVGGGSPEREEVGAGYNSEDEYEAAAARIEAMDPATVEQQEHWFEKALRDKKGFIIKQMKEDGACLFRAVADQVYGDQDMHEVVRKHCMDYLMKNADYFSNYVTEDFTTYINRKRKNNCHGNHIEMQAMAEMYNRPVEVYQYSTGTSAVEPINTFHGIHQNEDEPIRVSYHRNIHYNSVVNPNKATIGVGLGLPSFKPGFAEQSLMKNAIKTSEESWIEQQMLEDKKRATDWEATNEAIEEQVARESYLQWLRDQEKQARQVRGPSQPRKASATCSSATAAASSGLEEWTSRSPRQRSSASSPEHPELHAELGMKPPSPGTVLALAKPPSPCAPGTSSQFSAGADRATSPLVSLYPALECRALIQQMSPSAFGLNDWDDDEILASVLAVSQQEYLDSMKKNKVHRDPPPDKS
# Procedure, shortened: as §1
# Sequence of EIF3H (O15372 whole entry): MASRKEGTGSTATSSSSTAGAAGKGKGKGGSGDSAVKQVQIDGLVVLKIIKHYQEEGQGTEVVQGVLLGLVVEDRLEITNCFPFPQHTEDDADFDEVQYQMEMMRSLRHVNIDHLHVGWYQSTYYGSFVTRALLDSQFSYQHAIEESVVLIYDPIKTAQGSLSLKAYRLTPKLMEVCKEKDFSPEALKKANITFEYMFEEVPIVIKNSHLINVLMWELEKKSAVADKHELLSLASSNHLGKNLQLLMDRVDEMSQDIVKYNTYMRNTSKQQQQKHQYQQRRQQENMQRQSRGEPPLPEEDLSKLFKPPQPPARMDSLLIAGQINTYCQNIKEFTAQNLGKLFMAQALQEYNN
# Sequence of ATXN3 (P54252 whole entry): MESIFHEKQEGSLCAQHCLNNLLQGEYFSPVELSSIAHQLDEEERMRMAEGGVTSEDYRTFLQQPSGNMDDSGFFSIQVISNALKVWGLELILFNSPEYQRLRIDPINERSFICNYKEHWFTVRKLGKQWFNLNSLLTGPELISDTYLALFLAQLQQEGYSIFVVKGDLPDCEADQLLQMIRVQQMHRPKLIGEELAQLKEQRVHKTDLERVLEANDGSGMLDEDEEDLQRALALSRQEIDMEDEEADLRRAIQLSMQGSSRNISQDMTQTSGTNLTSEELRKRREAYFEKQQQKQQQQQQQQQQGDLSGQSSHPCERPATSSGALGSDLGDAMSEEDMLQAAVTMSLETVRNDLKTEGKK
# Sequence of OTUB1 (Q96FW1 whole entry): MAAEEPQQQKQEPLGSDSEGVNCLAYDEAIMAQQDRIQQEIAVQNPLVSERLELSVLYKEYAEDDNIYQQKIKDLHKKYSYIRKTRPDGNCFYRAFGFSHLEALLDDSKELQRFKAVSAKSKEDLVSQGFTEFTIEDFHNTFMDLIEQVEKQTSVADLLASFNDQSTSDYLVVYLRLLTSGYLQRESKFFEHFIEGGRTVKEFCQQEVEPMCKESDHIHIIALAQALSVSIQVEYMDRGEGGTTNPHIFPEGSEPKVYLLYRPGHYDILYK
# Sequence of EIF3F (O00303 whole entry): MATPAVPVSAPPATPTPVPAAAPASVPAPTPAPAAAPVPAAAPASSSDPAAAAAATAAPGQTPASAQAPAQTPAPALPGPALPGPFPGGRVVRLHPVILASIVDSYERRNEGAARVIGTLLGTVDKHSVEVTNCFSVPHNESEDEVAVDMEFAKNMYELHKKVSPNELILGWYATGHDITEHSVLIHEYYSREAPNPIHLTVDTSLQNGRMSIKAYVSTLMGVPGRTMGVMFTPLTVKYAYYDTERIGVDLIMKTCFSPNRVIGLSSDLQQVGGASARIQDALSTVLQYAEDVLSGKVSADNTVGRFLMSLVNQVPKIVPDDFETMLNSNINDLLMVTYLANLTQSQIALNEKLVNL
smiles,measurement,setting,value
Cc1ccccc1C1(CNC(=O)CCl)CCOCC1,log2 ratio of Biotin-Ahx-Ub-VS probe labelling,[1],0.22
same,log2 ratio of Biotin-Ahx-Ub-VS probe labelling,[2],-0.273
same,log2 ratio of Biotin-Ahx-Ub-VS probe labelling,[3],-1.23 (active)
same,log2 ratio of Biotin-Ahx-Ub-VS probe labelling,[4],0.0678
same,log2 ratio of Biotin-Ahx-Ub-VS probe labelling,[5],0.00175
same,log2 ratio of Biotin-Ahx-Ub-VS probe labelling,[6],0.0441
same,log2 ratio of Biotin-Ahx-Ub-VS probe labelling,[7],-0.0623
same,log2 ratio of Biotin-Ahx-Ub-VS probe labelling,[8],-0.322
same,log2 ratio of Biotin-Ahx-Ub-VS probe labelling,[9],-0.157
